The values that follow come from PubChem BioAssay AID1347416 (National Center for Advancing Translational Sciences (NCATS), 2020).

The campaign covered roughly 4,100 compounds. About 1,600 (39%) were called active. Another 25% or so got no clear call; they are omitted. The list shows a part of the results. Unmarked numbers belong to inactive results. Calls follow the shape of the dose curve; as a rule, active = well fitted inhibition curve with a large enough effect; inconclusive = small, poorly fitted or top-dose-only effect; inactive = no such curve, though single readings can be large or run the other way.
% is scaled to controls: 0 for no effect and ±100 for the full control effect; potency is read from the fitted curve at half-maximal effect.

The assay can be described thus: qHTS Validation assay for Inhibitors of Plasmodium falciparum Dd2 growth in vitro. Also: nearly all actives have a fitted effect of over 70% in size. Conditions: P. falciparum Dd2 in RBCs, SYBR Green growth, 72 h; series mostly up to 28.7 µM; activity change, negative = inhibition: at the top concentration. Put shortly: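 P. falciparum Dd2-infected red blood cells (2.5% hematocrit, 0.3% parasitemia) grown 72 h at 37 °C under 5% O2 with compounds in a titration, 29 uM to 0.5 nM final. Growth read as SYBR Green-1 fluorescence after ~16 h lysis; artesunate 300 nM as positive control.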
Background: qHTS replaces the single test concentration by a dilution series.
`CCOC(=O)c1[nH]c(C)c(CCC(=O)N2CCN(c3cc(C)ccc3C)CC2)c1C`: the Potency was 1.33 µM (active).

In the case of `Cc1cccn2c(=O)c3cc(C(=O)NC(C)c4ccccc4)c(=N)n(CCOCCO)c3nc12` (stereo unspecified), the Potency is 10.6 µM (active).

On to `Cc1nc(N2CCN(C)CC2)c2c3c(sc2n1)CCCC3`, for which the “activity change, negative = inhibition” value was 63.3%.

`COc1cc(C2Nc3ccc4ccccc4c3C3=C2C(=O)CC(C)(C)C3)ccc1OC(C)C(=O)O` (stereo unspecified): the Potency is 6.68 µM (active).

On to `COC(=O)[C@]1(C)CCC[C@@]2(C)C3CC[C@@]4(C)C[C@]3(CCC21)CC(=O)N4Cc1ccc(OC)cc1` (stereo partly specified), for which the Potency is 3.76 µM (active).

Consider `CCC(=O)N1c2ccccc2CC1C(=O)NCCc1ccccc1OC` (stereo unspecified), for which the “activity change, negative = inhibition” value was -37.3%.

For the compound `Cc1nn(-c2ccc(C(C)C)cc2)c(C)c1[C@@H]1C=C[C@@H](NCc2ccccc2)C1`, the Potency is 21.7 µM (active).

Regarding `O=C(COc1ccc2ccccc2c1)Nc1nccs1`, the “activity change, negative = inhibition” value was 15.3%.

On to `CC(Sc1nc2ccccc2c(=O)n1C)C(=O)N(C)C1CCCCC1` (stereo unspecified), for which the Potency was 5.31 µM (active).

With `Cc1nnc(SCC(=O)Nc2nccs2)o1`, the “activity change, negative = inhibition” value was 35.8%.

Turning to `Cc1ccc2[nH]c(-c3ccccc3)cc(=O)c2c1`, the Potency was 4.73 µM (active).

With `Cc1nn2c(c1-c1ccccc1-c1ccccc1)N(CC1CC1)CCC2`, the Potency was 0.968 µM (active).

Consider `COc1ccc(C)cc1NC(=O)N1CCCC2(C1)Nc1cccnc1NC2=NC1CCCC1` (stereo unspecified), for which the Potency was 6.68 µM (active).

As to `Cc1oc2ccc(O)c(CN(C)Cc3ccccc3)c2c1C(=O)Nc1cccc(C(F)(F)F)c1`, the Potency is 2.11 µM (active).

With `CC(=O)N1Cc2ccccc2CC2(CCN(CC3CCOCC3)C2)C1` (stereo unspecified), the “activity change, negative = inhibition” value was 12.6%.

For `COc1ccc(-c2nc3ccccc3o2)cc1NC(=O)COc1c(C)cc(Cl)cc1Cl`, the “activity change, negative = inhibition” value is 13.1%.

For the compound `COc1ccc2[nH]c(C)c(CCN(Cc3cccs3)C(=S)Nc3ccccc3)c2c1`, the Potency was 2.66 µM (active).

As for `Oc1ccc(Cl)cc1CNCc1cccc2ccccc12`, the Potency was 0.842 µM (active).

For the compound `CCN(c1ccccc1)S(=O)(=O)c1c(-c2ccc(C)cc2)csc1C(=O)OC`, the “activity change, negative = inhibition” value was -3.17%.

`O=C1NCCCCCCN(C(=O)C2CCC2)[C@H]2C[C@H](c3nc(-c4cccnc4)no3)C[C@@H]12`: the “activity change, negative = inhibition” value was 3.93%.

On to `CC1(C)Cc2nc3sc4c(SCC(=O)O)ncnc4c3cc2CO1`, for which the “activity change, negative = inhibition” value is -5.19%.

For the compound `COc1ccc(C)cc1NC(=O)N1c2ccccc2CC1c1nc(C2CC2)no1` (stereo unspecified), the “activity change, negative = inhibition” value is -12.9%.

For the compound `Clc1ccc(-c2nc(N3CCOCC3)nc3ccccc23)cc1`, the “activity change, negative = inhibition” value was 7.5%.

For the compound `COc1ccc(C(=O)N2CCN3C(=O)N(C4CCOCC4)C[C@H]3C2)cc1`, the “activity change, negative = inhibition” value is 0% [at 43.1 µM].

On to `CCOC(=O)c1c(CN(C)C)oc2cc(CN(C)C)c(O)c(CSc3ccccc3)c12`, for which the Potency is 0.596 µM (active).

As to `Cc1cc(C(=O)CN2C(=O)NC(C)(c3cccc(Br)c3)C2=O)c(C)n1Cc1ccco1` (stereo unspecified), the Potency is 13.3 µM (active).
